# Laboratory results: PubChem BioAssay AID602475 (National Center for Advancing Translational Sciences (NCATS), 2012)
# Records with an inconclusive call do not appear. Values without a mark were called inactive. Calls of active or inactive are those of the source. Calls follow the shape of the dose curve; as a rule, active = well fitted inhibition curve with a large enough effect; inconclusive = small, poorly fitted or top-dose-only effect; inactive = no such curve, though single readings can be large or run the other way.
# Target: Luciferin 4-monooxygenase (Photinus pyralis) (UniProt P08659)
# Sequence (P08659 whole entry, looked up): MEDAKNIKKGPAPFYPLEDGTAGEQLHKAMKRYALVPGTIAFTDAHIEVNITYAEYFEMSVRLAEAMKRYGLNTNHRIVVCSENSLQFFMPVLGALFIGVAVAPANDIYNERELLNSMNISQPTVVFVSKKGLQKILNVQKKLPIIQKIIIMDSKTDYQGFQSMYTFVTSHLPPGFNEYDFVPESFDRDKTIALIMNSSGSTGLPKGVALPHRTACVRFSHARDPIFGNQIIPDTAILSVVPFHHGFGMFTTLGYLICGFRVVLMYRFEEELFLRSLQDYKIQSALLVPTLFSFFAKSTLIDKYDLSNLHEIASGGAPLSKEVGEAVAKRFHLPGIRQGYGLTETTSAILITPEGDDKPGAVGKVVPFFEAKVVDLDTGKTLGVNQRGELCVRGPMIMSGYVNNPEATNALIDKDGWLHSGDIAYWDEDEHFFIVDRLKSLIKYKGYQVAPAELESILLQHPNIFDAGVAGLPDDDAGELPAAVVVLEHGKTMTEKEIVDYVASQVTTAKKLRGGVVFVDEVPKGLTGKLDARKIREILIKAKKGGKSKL
# Assay: FLuc inhibitory activity for the follow-up compounds in a biochemical assay with an in-house formulation of detection reagent
# Settings: purified FLuc, luminescence; series mostly up to 25.6 µM; activity change, negative = inhibition: at the top concentration
# Source text: NCGC Assay Overview: Firefly (Photinus pyralis) luciferase is one of the most commonly used transcriptional reporters. It is considered one of the more dynamically responsive reporters - that is, responsive to changes in reporter transcription - as it requires no post-translational modifications and is enzymatically active directly after protein synthesis (Wood, 1998). With no endogenous expression in mammalian cells and without the requirement of external excitation, it offers very little background signal, thus generally providing excellent signal to background for most assays. Previous profiling work to determine the prevalence of compounds that affect FLuc enzymatic activity (PubChem AID 411) identified that ~3% of the MLSMR library (then at ~72K) inhibited FLuc (Auld et al., 2008). […] Of the compounds identified in this profile that inhibited FLuc, 151 compounds were selected for further analysis, in an effort to better understand their mode of inhibiting FLuc. The assay described here was to determine the activity of the compounds in a FLuc assay that used an in-house formulation of detection reagent.
# NCGC Assay Protocol Summary: Reagents: 300mM Tris-HCl, 300mM Trizma base, 300mM MgCl, 1% Triton-X100, 5mM DTT, 500uM Coenzyme A trilithium salt (Sigma #C3019),450uM ATP (Sigma #A7699), 1mM D-luciferin sodium salt monohydrate (Biosynth #L8240); 10nM P. pyralis luciferase (Sigma #L9506) Control compounds used were two known firefly luciferase inhibitors (3-(5-(3-chlorophenyl)-1,2,4-oxadiazol-3-yl)benzoic acid and 5-(2-fluorophenyl)-3-phenyl-1,2,4-oxadiazole), and DMSO. Assay Summary: Six microliters of buffer containing firefly luciferase (final concentrations: 50mM Tris acetate, 10nM P. pyralis luciferase) are dispensed into each well of a Greiner white, solid-bottom 1536-well format plate using a flying reagent dispenser (FRD). These assay plates were then treated with 23nL of compound or DMSO using a Kalypsys pin tool, which allows for delivery of a 12-point intraplate titration of each compound to the assay plate (quantitative HTS), with final compound concentrations ranging from approximately ~25uM to 0.1nM. Three microliters of 3X in-house detection reagent was then delivered by FRD to each well (final concentrations in assay: 300mM Tris-HCl, 300mM Trizma base, 300mM MgCl, 1% Triton-X100, 5mM DTT, 500uM Coenzyme A trilithium salt, 450uM ATP, 1mM D-luciferin sodium salt monohydrate). Luciferase activity was then measured using a ViewLux CCD imager (PerkinElmer), with an average exposure time of 2-30 seconds (2X binning, medium/high gain).
SMILES,"activity change, negative = inhibition",Potency
O=C(O)c1cccc(NC(=O)c2ccccc2NC(=O)c2ccco2)c1,-24.1%,–
Nc1ccc(-c2nc3cc(N)ccc3s2)cc1,–,8.74 µM (active)
O=C(Nc1ccccc1C(=O)O)c1cccc(NC(=O)c2ccccc2Br)c1,-2.39%,–
COc1ccccc1C(=O)Nc1ccc(C(=O)O)cc1,-16.7%,–
COc1ccc(C(=O)Nc2ccccc2C(=O)Nc2ccccc2C(=O)O)cc1,-25.8%,–
Cc1ccc(NS(=O)(=O)c2ccc(Cl)c(C(=O)Nc3cccc(C(=O)O)c3)c2)cc1,-3.21%,–
O=C(O)c1cccc(NC(=O)c2cccc(NC(=O)C3CCCO3)c2)c1 (stereo not given),-14.9%,–
O=C(Cc1ccccc1)Nc1ccccc1C(=O)Nc1ccc(C(=O)O)cc1,-19.1%,–
Cc1ccc(C(=O)O/N=C(\N)c2ccccn2)c(Cl)c1,–,0.0619 µM (active)
O=C(Nc1ccccc1-c1nc2ccccc2s1)c1cccnc1,-17.1%,–
CC(=O)Oc1ccc(C(=O)Nc2ccccc2C(=O)Nc2ccc(C(=O)O)cc2)cc1,-24.4%,–
COc1ccc2nc(NC(=O)c3nc(S(=O)(=O)Cc4ccc(C)cc4)ncc3Cl)sc2c1,-19.5%,–
O=C(Nc1ccccc1C(=O)O)c1ccc(NC(=O)C2CCCCC2)cc1,3.23%,–
CCOc1ccc2nc(NC(=O)c3ccccc3)sc2c1,–,6.19 µM (active)
O=C(Nc1ccccc1C(=O)O)c1cccc(NC(=O)c2ccccc2Cl)c1,-26.1%,–
Cc1ccc2nc(-c3ccc(N)cc3)sc2c1,–,4.91 µM (active)
Cc1cccc(NS(=O)(=O)c2cccc(C(=O)Nc3cccc(C(=O)O)c3)c2)c1,8.12%,–
Cn1c(N/N=C/c2cc3ccccc3nc2Cl)nc2ccccc21,-15.9%,–
Cc1c(C)c2ccc(OCC(=O)Nc3ccccn3)c(C)c2oc1=O,–,0.0874 µM (active)
CCOc1ccc2nc(NC(=O)Cc3cccs3)sc2c1,-13.3%,–

SMILES,"activity change, negative = inhibition",Potency
Cc1ccc(C(=O)Nc2cccc(C(=O)O)c2)cc1,–,13.8 µM (active)
COc1ccc2nc(NC(=O)c3ccc(NS(=O)(=O)c4cccs4)cc3)sc2c1,45.8%,–
CCOc1ccc(C(=O)Nc2ccccc2C(=O)O)cc1,–,6.94 µM (active)
COc1ccc(C(=O)Nc2nc3ccc(OC)cc3s2)cc1,-5.76%,–
CN=c1scc(-c2ccccc2F)n1/N=C/c1ccc[nH]1,–,0.123 µM (active)
COc1ccc2nc(NC(=O)c3cnccn3)sc2c1,–,4.38 µM (active)
O=C(Nc1ccccc1C(=O)O)c1ccccc1,-24%,–
Nc1cccc(-c2nc3ccc(N)cc3s2)c1,–,3.9 µM (active)
CCCC(=O)Nc1nc2ccc(OCC)cc2s1,-37.4%,–
Cc1c(NC(=O)C(C)(C)C)cccc1-c1nc2ccccc2s1,2.61%,–
O=C(O)c1cccc(NC(=O)c2ccc(Cl)c(S(=O)(=O)N3CCCCCC3)c2)c1,-13.5%,–
O=C(Nc1ccccc1C(=O)O)c1cccc(C(=O)Nc2ccccc2C(=O)O)c1,-16.8%,–
COc1cc(C(=O)Nc2cc(C)c(O)c(-c3nc4ccccc4s3)c2)cc(OC)c1OC,-8.7%,–
CCOc1ccc2nc(NC(=O)c3ccoc3C)sc2c1,–,4.91 µM (active)
COc1ccc(-c2cccc(C(=O)Nc3cccc(C(=O)O)c3)c2)cc1,-0.002%,–
Oc1ccc(-c2nc3ccccc3s2)c(O)c1,-6.99%,–
CCc1noc(C)c1C(=O)Nc1nc2ccc(OC)cc2s1,-15.2%,–
O=C(O)c1cccc(NC(=O)c2cccc(S(=O)(=O)Nc3cccc(F)c3)c2)c1,-12%,–
O=C(Nc1ccc(-c2nc3ccccc3s2)cc1)C1=COCCO1,–,2.46 µM (active)
O=C(O)c1ccc(NC(=O)c2cccc(C(=O)Nc3ccc(C(=O)O)cc3)c2)cc1,-13.4%,–
